# Measurements: PubChem BioAssay AID597 (National Center for Advancing Translational Sciences (NCATS), 2007)
# The campaign covered roughly 68,000 compounds. About 60 (0.09%) were called active. A selection follows. Unmarked numbers belong to inactive results. Calls come from the whole dose curve; as a rule, active = well fitted curve in the direction sought with a large enough effect; inconclusive = small, poorly fitted or top-dose-only effect; inactive = flat fitted curve, though single readings scatter. Where a SMILES comes first, the peptide text is derived from it. The star is where a group is joined. Bz = O=C(c1ccccc1)*
# Assay: qHTS Assay for Epigenetic Modulators; note: % of control where 0% means no effect
# Details: mouse C127i GFP locus derepression, cytometry, 30 h; series mostly up to 46.1 µM; GFP derepression (activation): at the top concentration
# Excerpt: NIH Molecular Libraries Screening Centers Network [MLSCN] NIH Chemical Genomics Center [NCGC] MLSCN Grant: 1 X01 MH079860-01 Assay Provider: Elisabeth D. Martinez, University of Texas SW Medical Center NCGC Assay Overview: The Locus Derepression assay detects the derepression of a GFP reporter that is stably integrated in a region of the genome of murine c127i mammary cells that is presumably silenced. GFP transcription in this construct is controlled by a CMV promoter, which normally is strong and constitutively active. However, this line was selected for lack of constitutive expression of the GFP protein. GFP production can be induced by incubating the cells with histone deacetylase or DNA methyltransferase inhibitors. Compounds that cause derepression of the locus to express GFP are identified by enumerating GFP positive cells using a laser-scanning microplate cytometer. For further details of this screen and follow-up characterization, see R.L. Johnson, W. Huang, A. Jadhav, C.P. Austin, J. Inglese, E.D. Martinez, A Quantitative High-Throughput Screen Identifies Potential Epigenetic Modulators of Gene Expression, Analytical Biochemistry (2008) 375(2):237-48.
# NCGC Assay Protocol Summary: Two hundred and fifty cells in 5 uL per well were dispensed into black, clear-bottom 1536-well plates. Twenty-three nL compound was transferred to the assay plate and cells were incubated 30 hours at 37 C. Medium was removed, cells were washed two times with PBS, and GFP-positive cells were enumerated as fluorescent objects between the sizes of 20 to 120 um width and depth using an Acumen Explorer. Keywords: NIH Roadmap, MLSCN, MLI, MLSMR, qHTS, NCGC, qHTS, HDAC, DNMT, HAT, DNA methyltransferases, histone acetyl transferases, histone deacetylases
row,Structure (SMILES),GFP derepression (activation)
1,Cn1c(=O)c2cn(-c3cccc4ccccc34)cc2n(C)c1=O,2.6%
2,CC(C)NC(=O)N1CC[C@@]2(CCCN(C(=O)c3cccc(F)c3)C2)C1,-0.9% [at 9.22 µM]
3,CC(=O)c1ccc(Oc2cc(C)nc(-n3nc(C)cc3C)n2)cc1,4.2%
4,Cc1ccc(-c2nn(-c3ccccc3)cc2CN(Cc2ccccc2)C(=O)CCC(=O)O)o1,2.2%
5,COc1ccc(N2CCN(Cc3cc(=O)oc4ccc5ccccc5c34)CC2)cc1,0%
6,O=C(NCCCNC(=O)NC1CCCCC1)NC1CCCCC1,0.2%
7,FC(F)(F)c1cccc(Nc2ncnc3ccccc23)c1,1.2%
8,O=C1C2(c3ccccc3)CN(CCCO)CC1(c1ccccc1)CN(CCCO)C2,2.1%
9,COC(=O)c1sc(=S)n(-c2ccccc2)c1N,1.6%
10,CCCN1C(=O)C(NC(C)=O)c2cc(OC)ccc21 (configuration not stated),-0.4%
11,O=C(NCCc1ccco1)c1nn(Cc2ccccc2)c(=O)c2ccccc12,-1.2%
12,CC(C)(C)C(=O)CCN1C(=O)C2(OCCO2)c2ccccc21,-1.2%
13,CCC(C(=O)OCCN(CC)CC)c1ccccc1 (configuration not stated),6.1% [at 20.6 µM]
14,Cc1cc(C)c2nc3c(c([C@H](O)[C@@H]4CCCCN4)c2c1)CC/C3=C/c1ccc(Cl)cc1,0% [at 9.22 µM]
15,CC1=CC(C)(C)N(C(=O)CSc2nnc(-c3ccccc3)o2)c2ccc(C)cc21,0%
16,O=C(O)c1ccc(NS(=O)(=O)c2cccc3nsnc23)cc1,-2.6%
17,COc1ccccc1C(=O)NCCn1cc(SCC(=O)NCc2ccco2)c2ccccc21,1.4%
18,O=C(Cn1[nH]c(=O)c2ccccc2c1=O)Nc1cccc(-c2nnc3n2CCCCC3)c1,1.3%
19,COc1ccc(NC(=O)c2c(C)oc3c2CCCC3)cc1,3.4%
20,CS(=O)(=O)N1CCC[C@@]2(CCN(c3ccncc3)C2)C1,0% [at 9.22 µM]
21,O=C(O)c1ccc(NC(=O)c2cccs2)cc1,3.2%
22,O=C(Nc1ccc(Cl)cc1)c1ccsn1,2.2%
23,COc1ccc(C2C3=C(CC(C)(C)CC3=O)Oc3ncn4nc(-c5cccnc5)nc4c32)cc1OC (configuration not stated),2.6%
24,CN1CCN2c3ccccc3Cc3ccccc3[C@@H]2C1,inactive
25,O=C(CCCn1c(SCC(=O)c2ccc(F)cc2)nc2ccccc2c1=O)NCc1ccco1,-1%

row,Structure (SMILES),GFP derepression (activation)
1,COC(=O)[C@H](C)NC(=O)Nc1ccc(OC(F)(F)F)cc1,-0.4%
2,COC(=O)c1cnn2c(C(F)(F)F)cc(-c3ccco3)nc12,0%
3,COc1ccc(-c2nnc(SC(=O)N3c4ccccc4Sc4ccccc43)o2)cc1,1.5%
4,COc1ccccc1-c1nc(NCc2cccs2)c2ccccc2n1,0% [at 9.22 µM]
5,O=c1oc2c(CN3CCCCC3)c(O)ccc2c2c1CCCCC2,0% [at 20.6 µM]
6,COc1ccc(C2N=C(N)N=C(N)N2c2ccccc2)cc1OC (configuration not stated),0%
7,O=C(O)COc1c(Cl)cc(Cl)c2cccnc12,5.8% [at 9.22 µM]
8,CCn1c(SCC(=O)Nc2ccc3c(c2)OCCO3)nc2c(c1=O)SC(C)C2 (configuration not stated),2.9%
9,Cn1c(=S)c2[nH]c(SCCCc3ccccc3)nc2n(C)c1=O,-3.4% [at 9.22 µM]
10,COc1cccc(Cn2c(=O)c(-c3ccccc3)nc3cnc(OC)nc32)c1,10.8% [at 9.22 µM]
11,CCCC(C(=O)OCCN(CC)CC)(c1ccccc1)c1ccccc1,inactive
12,O=C(OCCN1CCOCC1)C1(c2ccccc2)CCCCC1,inactive
13,O=C(c1cc(C(F)(F)F)cc(C(F)(F)F)c1)N1CCC2(CCCN(Cc3ccncc3)C2)CC1,2.2% [at 9.22 µM]
14,O=C(O)CCC(=O)Nc1ccc(N2CCOCC2)cc1,-1.2%
15,COCCn1c(=O)c(-c2cc(F)cc(F)c2)nc2cnc(N3CCNCC3)nc21,-0.5% [at 9.22 µM]
16,CN(C)C(=O)c1ccc(-c2cncnc2Nc2ccccc2)cc1,5.7% [at 9.22 µM]
17,COc1ccc(NC(=O)CSc2nnc(-c3cccs3)n2Cc2ccco2)cc1OC,-2.1%
18,CCOC(=O)N1CCN(C(=O)c2n[nH]c(=O)c3ccccc23)CC1,0%
19,CC(=O)Nc1ccc(S(=O)(=O)N2CCSCC2)cc1,0%
20,CCOc1ccc(NS(=O)(=O)c2ccc(OCC(=O)NCCCOC)cc2)cc1,-5.3%
21,COc1ccc(C(=O)N/N=C2/C(=O)c3c(C)cc(C)cc3CC2(C)C)cc1,3.4% [at 9.22 µM]
22,N#Cc1cc2[nH]c(=O)c(=O)[nH]c2cc1[N+](=O)[O-],1%
23,N/C(=N\c1nc2ccccc2o1)NC(=O)C(Cc1ccccc1)N1C(=O)c2ccccc2C1=O (configuration not stated),-2.2%
24,CCCNS(=O)(=O)c1ccc(CCC(=O)NCc2cccnc2)cc1,1.9%
25,Cc1nc2ccc(S(=O)(=O)NCC(=O)NCCN3CCCCC3C)cc2s1 (configuration not stated),2%

row,Structure (SMILES),GFP derepression (activation)
1,N#Cc1cccc(-c2nc3cnc(N4CCNCC4)nc3n(C3CC3)c2=O)c1,-5% [at 9.22 µM]
2,COc1ccc(C2OC(=O)CC2C(=O)NC(C)C)cc1 (configuration not stated),4.2%
3,O=C(NCC12CC3CC(C1)CC(CNC(=O)N1CCCC1)(C3)C2)N1CCCC1,-1.1%
4,C[C@]1(O)CC[C@H]2[C@H]3CC=C4N5CCN=C5CC[C@@]4(C)[C@H]3CC[C@@]21C,-3.4% [at 9.22 µM]
5,COCCn1c(=O)c(C)nc2cnc(N(C)C)nc21,2.3% [at 9.22 µM]
6,CN1CCCc2cc(C#N)c(=O)[nH]c21,-1.5%
7,CCCc1[nH]nc2c1C(c1ccc(OC(=O)c3ccco3)cc1)C(C#N)=C(N)O2 (configuration not stated),-1.3%
8,CCCCOc1ccc(-c2nnc(-c3ccco3)o2)cc1,1%
9,CC(C)NC(=O)N1CC[C@@]2(CCCN(C(=O)c3cccn3C)C2)C1,2.2% [at 9.22 µM]
10,O=S(=O)(NCc1ccc2c(c1)OCO2)c1cccc2nsnc12,-3.2%
11,COc1ccc(CNC(=O)c2c(C)cc(=O)oc2C)cc1OC,0% [at 20.6 µM]
12,Cc1cccc(CC(=O)Nc2c3c(nn2-c2cccc(Cl)c2)CS(=O)C3)c1 (configuration not stated),0%
13,Cc1nn(C)c(C)c1S(=O)(=O)N1CCc2ccccc21,0%
14,Cc1nc2cnc(N3CCNCC3)nc2n(CCc2ccccc2)c1=O,8.1% [at 9.22 µM]
15,Clc1ccc(C(c2ccc(Cl)cc2)n2cc[n+](C[C@@H](OCc3ccc(Cl)cc3Cl)c3ccc(Cl)cc3Cl)c2)cc1,-1.1%
16,C=CCSC1=C(C#N)C(c2cc(Br)c(O)c(OC)c2)CC(=O)N1 (configuration not stated),-3.4%
17,CN(C)CCSS(=O)(=O)O,0.1% [at 9.22 µM]
18,CC(NC(=O)CSc1nc2c(cc1C#N)CN(C)CC2)c1ccccc1 (configuration not stated),2.2% [at 20.6 µM]
19,CCNC(=O)CN(c1ccc(C)cc1)S(=O)(=O)c1ccc(SC)cc1,-1.5%
20,CC(=O)c1sc2nc(SCC(=O)N3CCCCC3)[nH]c(=O)c2c1C,4.5%
21,Cn1cccc1C1(C(F)(F)F)NCCNC1=O (configuration not stated),2.1%
22,CCOC(=O)N1CCN(C(=O)c2nn(-c3ccc(C)cc3)c(=O)c3c2c2ccccc2n3C)CC1,5%
23,COc1ccccc1CNC(=O)CCCNS(=O)(=O)c1cccc2nsnc12,1.8%
24,O=C(c1ccc(O)cc1)c1ccc(C(=O)O)c(C(=O)O)c1,2.1%
25,CCOC(=O)CNC(=O)CSc1nnnn1-c1cc(C)ccc1C,0%

row,Structure (SMILES),GFP derepression (activation)
1,COc1ccc(S(=O)(=O)Nc2c(C)n(C)n(-c3ccccc3)c2=O)cc1,2%
2,COc1ccc(C(C(O)C(=O)c2c[nH]c3ccccc23)N2CCN(c3ccccc3)CC2)cc1 (configuration not stated),-2.9%
3,Cn1c(=O)[nH]c(=O)c2c1nc(N(CCO)Cc1ccccc1)n2Cc1ccccc1Cl,-6.5% [at 20.6 µM]
4,Cn1c(=O)cc(SCC(=O)N2CCN(C(=O)c3ccco3)CC2)c2ccccc21,-2%
5,COc1ccc(OC)c(CNC(=O)C2CCCN(c3nc4ccccc4o3)C2)c1 (configuration not stated),2.1%
6,Cn1cc(-c2nc3cnc(N4CCNCC4)nc3n(CCC#N)c2=O)c2ccccc21,7.6% [at 9.22 µM]
7,CCOCCc1c(O)nc(SCC(=O)NCc2ccco2)[nH]c1=O,0.3%
8,N#CC(C(N)=O)=C1CCC2(CC1)OCCCCO2,-1%
9,COC(=O)c1ccc(C2NC(=O)NC(C)=C2C(=O)N(C)C)cc1 (configuration not stated),-1.1%
10,CCn1c2c(c3ccc(OC)cc31)CCCC2=O,0%
11,COc1ccc(S(=O)(=O)NC(CC(=O)NCc2ccccc2OC)c2ccco2)cc1 (configuration not stated),-1%
12,O=C(NC(Cc1ccccc1)C(=O)N1CCCC1C(=O)O)c1ccccc1 (stereo not drawn) (Bz-Phe-Pro-OH; configuration not given here),3.4%
13,Cc1nc2cnc(Oc3cccc(Cl)c3)nc2n(C2CC2)c1=O,-2.7% [at 9.22 µM]
14,C[C@H]1O[C@@H](CC(=O)O)Cc2c1c(O)c1c(O)cc(-c3cc(=O)c4c(=O)c5c(c(=O)c=4c3=O)C[C@H](CC(=O)O)O[C@@H]5C)c(O)c1c2O,10.3% [at 9.22 µM]
15,CNc1cc(-c2c(C)noc2C)ncn1,0% [at 9.22 µM]
16,O=C(c1c(Cl)nc2sccn12)N1CCCc2ccccc21,4.2%
17,Cc1ccc2[nH]c(=O)c(-c3nc4c(C)cccn4c3NCc3ccco3)cc2c1,-0.1%
18,COc1ccc(CNc2ncncc2-c2ccccc2C)c(OC)c1,0% [at 9.22 µM]
19,CCOC(=O)c1[nH]c2ccccc2c1N=C(C)N(CC)CC,0% [at 20.6 µM]
20,Fc1ccc(Cn2nnnc2C(c2cccs2)N2CCCCCC2)cc1 (configuration not stated),1.3%
21,COc1ccc2[nH]c(=O)c(CN(CC3CCCO3)C(=O)Nc3ccccc3)cc2c1 (configuration not stated),3.4%
22,COc1ccc2[nH]cc(CCNc3ncnc4ccc(-c5ccccc5CN(C)C)cc34)c2c1,-5.2% [at 9.22 µM]
